# PubChem BioAssay AID1347417 (National Center for Advancing Translational Sciences (NCATS), 2020)
# Screen size: about 120,000 compounds; about 5,300 (4.4%) were called active. Roughly 22% stayed inconclusive and do not appear here. Calls follow the shape of the dose curve; as a rule, active = well fitted inhibition curve with a large enough effect; inconclusive = small, poorly fitted or top-dose-only effect; inactive = no such curve, though single readings can be large or run the other way. The sample as a whole holds a higher share of actives than the screen did.
# Assay: qHTS Primary assay for Inhibitors of Plasmodium falciparum Dd2 growth in vitro; also: nearly all actives have a fitted effect of over 65% in size;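 as to activity, negative = inhibition: plate controls were DMSO vehicle for no effect and reference drug for full effect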
# Conditions: P. falciparum Dd2 growth, SYBR Green, 72 h; series mostly up to 28.9 µM; activity, negative = inhibition: at the top concentration
# Outline: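 Infected erythrocytes (Dd2, 0.3% parasitemia, 2.5% hematocrit final) are added to compound in RPMI-1640/Albumax II medium, grown 72 h at 37C in low oxygen, then lysed with saponin/Triton-X containing SYBR Green and read by fluorescence.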
# Potency is read from the fitted curve at half-maximal effect.
Compound,"activity, negative = inhibition",outcome,Potency
Cn1cnc(C(=O)N2CCC(OC3CCN(S(C)(=O)=O)CC3)CC2)c1,,inactive,
Cc1ccc(C(=O)CC2(O)C(=O)N(CCc3ccccc3)c3ccc(Br)cc32)cc1 (stereo not given),,,10 µM (active)
C=C(C)CN(CC)C(=O)c1c(C)oc2c1CN(Cc1cccc(F)c1)CC2,,,8.91 µM (active)
CCOc1ccccc1NC(=O)Cn1nnc(C(=O)Nc2ccc(C)c(C)c2)c1N,-8.19% (inactive),,
OC[C@@H]1CN(Cc2cccnc2)C[C@H]1c1ccncc1,,inactive,
CC(=O)NCC(=O)N1Cc2ccccc2CC2(CCCN2Cc2cccnc2)C1 (stereo not given),21.7% (inactive),,
CN(CCc1noc(C2CN(C(=O)c3cc(F)ccc3F)C2)n1)C(=O)C1CC1,,inactive,
COc1cc(=O)n2c(c1C(=O)Nc1cccc(Br)c1)CCCC2,27.2% (inactive),,
COc1ccc(OCc2nc(C)c(CCO)c(=O)n2CC(=O)Nc2ccccc2C)cc1,,inactive,
CCc1nc2c(=O)n(CC(=O)NCc3ccc(Cl)cc3)nc(C)c2s1,-13.1% (inactive),,
COc1ccccc1C(=O)N1CCCC(n2cc(-c3nc(-c4ccccc4)no3)nn2)C1 (stereo not given),-20.6% (inactive),,
Cc1cc(C)cc(C(=O)N2CC(c3nnc(-c4ccncc4)o3)C3(CCOCC3)C2)c1 (stereo not given),-28.2% (inactive),,
CC(=O)N1CCCN(Cc2nnc(C(=O)N3CCC[C@@H]3C(c3ccccc3)c3ccccc3)n2-c2ccccc2)CC1,,inactive,
CCc1cccc(NC(=O)CN2C(=O)NC(c3ccc(Cl)cc3)C3=C2COC3=O)c1 (stereo not given),-19.7% (inactive),,
Cc1ccccc1CNC(=O)C1CCCN(Cc2cccnc2)CCC(=O)NCC1 (stereo not given),-19.7% (inactive),,
CCC(CC)C(=O)N1CC(C(=O)N(C)C)C2(CCOCC2)C1 (stereo not given),0.16% (inactive),,
COc1ccc(-c2nc(C(C)C)nc3c2CN(C(=O)c2ccccc2F)CC3)cc1,-24.9% (inactive),,
Cn1cncc1-c1nnc([C@H]2CCN(CC3CC3)C2)o1,-3.46% [at 44.1 µM] (inactive),,
Cc1cc(C)cc(C(=O)NCCc2noc(C)n2)c1,-20.8% (inactive),,
COc1cccc(CC(=O)N2CCC(N3C(=O)CCC3C(=O)NCc3ccccc3)CC2)c1 (stereo not given),13.2% (inactive),,
Cc1nc(-c2ccc(Cl)cc2)n(Cc2cc(F)cc(F)c2)c(=O)c1CCO,-10.6% (inactive),,
COCCN1C(=O)c2ccccc2C(C(=O)NC2CCCCCC2)C12CCCCC2 (stereo not given),,inactive,
CC(=O)NC[C@@H]1C=C(C)[C@H](CC(=O)N2CCCC2)C[C@H]1C(C)C,,inactive [at 44.1 µM],

Compound,"activity, negative = inhibition",outcome,Potency
Cc1ccc(NC(=O)Nc2ccc(C)n(CC(=O)NCCN3CCCC3)c2=O)cc1,,inactive,
CCOc1ccccc1C(=O)Nc1ccc2c(c1)N(C)C(=O)c1ccccc1S2,-8.57% (inactive),,
O=c1[nH]c(C2CCCN(Cc3ccccn3)C2)nn1-c1ccc(Cl)cc1 (stereo not given),,,1.41 µM (active)
Cc1ccc(CN2CCc3nc(C)nc(-c4ccc(O)cc4)c3C2)cc1,,inactive,
O=C(N[C@@H]1CCOC[C@H]1Oc1ccccn1)c1cc(C2CC2)no1,-7.6% (inactive),,
COCc1nc(CCNC(=O)CCc2ccccc2)no1,37.7% (inactive),,
O=C(NC1CCCCC1)N1C[C@@H]2C[C@H](C1)c1c(NS(=O)(=O)c3ccccc3)ccc(=O)n1C2,20.8% (inactive),,
Cc1ccc(C2=NC3(CCN(C(=O)c4ccc(C#N)cc4)CC3)ON2)cc1,,,4.47 µM (active)
Cc1ccc([C@@H]2CN(C(=O)c3ccco3)[C@@H]3C4CCN(CC4)[C@@H]32)cc1,-27.6% (inactive),,
COc1ccc(-c2noc(CC3CCN(C(=O)Cc4ccc(C)cc4)CC3)n2)cc1,-16% (inactive),,
COCC1CN(C(C)=O)CC12CCN(Cc1cccc(C#N)c1)CC2 (stereo not given),9.9% (inactive),,
Cc1ccccc1CSc1nc(-c2ccccc2)nc2c1Cc1c(CO)cnc(C)c1O2,,,3.98 µM (active)
O=C(c1ccco1)N1CCC2(CC1)CC(N(Cc1ccccc1)C1CC1)CCO2 (stereo not given),,,4.47 µM (active)
O=C(NC1CCCCCC1)c1ccc2c(c1)CC(=O)N2Cc1cccc(F)c1,,inactive,
COc1cccc(C2Cn3nnc(-c4nc(-c5ccccc5F)no4)c3CO2)c1 (stereo not given),,inactive,
Cc1ccc(CN2C[C@H]3CN(C(=O)c4ccc5c(c4)OCO5)CCN3C2=O)cc1,,inactive [at 44.1 µM],
COc1cccc(NC(=O)CN2C(=O)c3ccccc3Sc3ncccc32)c1,-15.6% (inactive),,
O=C(C1CCOCC1)N1CCC2(CC1)CC(N1CCCC1)CCO2 (stereo not given),,inactive,
Cc1ccccc1NC(=O)c1cc2cn(C(C)C)cc2s1,,,8.91 µM (active)
CN1CCN(Cc2ccc(Nc3ncc(-c4cccnc4)c4c3OCC4)cc2)CC1,,,10 µM (active)
COc1ccccc1NC(=O)C1c2ccccc2C(=O)N(CC(C)C)C12CCCC2 (stereo not given),,,3.55 µM (active)
COC(=O)CCNC(=O)C1c2ccccc2C(=O)N(CC(C)C)C12CCCC2 (stereo not given),-6.26% (inactive),,
